Experimental data reported in ChEMBL document CHEMBL3988442, “University of Dundee, Small-Polar-MMV Screening Library” (2021).
The campaign covered roughly 48,000 compounds. About 13,000 (27%) showed an effect of 50% or more. The list shows a part of the results.

System: Wolbachia pipientis
Experiment: Anti-Wolbachia Cell-Based Screen
Assay type: functional
Design: scale not given: in the data most compounds retested in dose-response had high values
Details: 5 µM

SMILES	Percent Effect [%]
Cc1cnn(C2CCCN(C(=O)c3ccnc(-n4cncn4)c3)C2)c1 (stereo not given)	91.3
COc1ccc(N2CCC(N(C)C(=O)Nc3ccncc3)CC2)cc1	86.34
CCn1ccnc1CN1CCCn2nc(CNC(=O)C3CCC3)cc2C1	17.11
CC(CCS(C)(=O)=O)NC(=O)NCc1ccc2ccccc2c1 (stereo not given)	-7.499
CCc1nsc(N2CCCN(C(=O)COc3ccccc3)CC2)n1	6.055
Cc1noc(C)c1C(=O)NCC(C)N(C)C (stereo not given)	-3.203
Cc1nn(C)c(Cl)c1C1CCCN1C(=O)c1ccc2c(c1)COC2 (stereo not given)	103.2
O=C(c1cccnc1)N1CCCC(c2ccnc3nccn23)C1 (stereo not given)	79.76
Cc1nc(C(=O)N2CCCCC2c2ccc(CN(C)C)cc2)c(C)o1 (stereo not given)	-1.477
CCS(=O)(=O)c1ccc(N2CCC(NC(=O)c3ccccn3)CC2)cc1	1.284
c1cc2c(cc1-c1noc3c1CN(C1CCC1)CC3)OCO2	-7.391
CCN(Cc1nc(COC)no1)C[C@]1(O)CCCN2CCCC[C@@H]21	-7.865
O=C(N[C@@H]1CN(Cc2cccs2)[C@@H]2CCCO[C@@H]21)C1CC1	-17.92
Cc1nn(CC(C)C)c(N(C)C)c1CNCCS(C)(=O)=O	-9.669
N#Cc1cccc(N2CCC3(CC2)Nc2ccccc2NC3=O)n1	-5.007
CN1C(=O)CC(c2cnn(C)c2)C12CCN(C(=O)c1ccc[nH]1)CC2 (stereo not given)	-12.5
CCNC(=O)c1ccoc1CN1c2ccccc2CC1C (stereo not given)	-6.269
CCOc1ccccc1-n1c(CNC)n[nH]c1=O	-1.505
O=C(O)C(F)(F)F.O=C(c1ccccc1F)N1C[C@@H]2COC[C@]2(COCc2cccnc2)C1	3.343
c1cc(-c2cc(C3CCN(Cc4cncnc4)C3)ccn2)ccn1 (stereo not given)	-7.458
CCOCC1(CNCc2cc(O)c3cc(C)ccc3n2)CC1	1.355
Cn1cc(-c2cnc(N3CCOCC3)nc2)cc1C(=O)O	-1.361
CCNS(=O)(=O)C1CCN(C(=O)c2c(F)cc(F)cc2F)C1 (stereo not given)	-5.983
O=C(O)C(F)(F)F.O=C(O)C(F)(F)F.O=C(O)C(F)(F)F.O=C(O)c1c(-c2cncnc2)ncc2c1CCN(Cc1cccnc1)C2	96.39
CCN(CC)Cc1nc2c(o1)CN(S(=O)(=O)c1cccs1)C2.O=C(O)C(F)(F)F	103.4

SMILES	Percent Effect [%]
COCC(=O)N1Cc2cn(C)nc2C(COc2cccnc2)C1 (stereo not given)	-3.351
CN(C)CCn1cc(NC(=O)NC(C)(C)c2nccs2)cn1	-14.78
Cc1c[nH]c(CN2CCCCC2CCc2cccc(O)c2)c(C)c1=O (stereo not given)	11.94
CCCSCC(=O)N1CCCC(CO)(CCC)C1 (stereo not given)	120.7
CCc1nc(CN2CCCC(NCc3ccc(C(N)=O)cc3)C2)no1 (stereo not given)	-8.136
Cc1ccc(C(=O)Nc2ccc(N3CCCC3)cn2)cc1F	-12.84
Cc1nn(C)c(C)c1C(=O)NCc1cccnc1OC1CCCC1	2.821
CN(C)c1ccc(NC(=O)CN2CCS(=O)(=O)CC2)cn1	10.44
Cc1ccc(OCC(O)Cn2ncc3cnn(C)c(=O)c32)cc1 (stereo not given)	-11.22
COc1cc(C)nc(N2CCN(Cc3nccn3C)CC2)n1	16.21
CC(=O)N1CCC(n2ccc(-c3cnc(N4CCOCC4)nc3)n2)CC1	94.2
O=C(CSC1=NS(=O)(=O)c2cc(F)ccc2N1)c1ccc(Cl)cc1	4.147
O=C(c1ccco1)N1C[C@H]2CCCN(C(=O)c3ccsc3)[C@H]2C1	-8.905
O=C(c1cccc(S(=O)(=O)NC[C@@H]2C[C@H](F)CN2)c1)N1CCCCC1	0.137
CC(C)CCOCCNC(=O)Nc1ccc(F)c(C(N)=O)c1	86.61
O=C(CN1CCCC(c2ncc[nH]2)C1)NCC(F)(F)F (stereo not given)	-4.538
COc1ccc(F)cc1C(=O)N(C)[C@@H]1CC[C@@H](O)[C@@H]1O	132.3
COc1cccc(N2CCN(Cc3ncc[nH]3)CC2=O)c1	-4.353
CCC(C(=O)N(Cc1ccccn1)C1CCCCC1)n1cccn1 (stereo not given)	5.317
CC(C)(C)c1cc(=O)n2c(n1)SCC(C(=O)NCc1cccs1)C2 (stereo not given)	98.61
Cc1cnc(C)c(N2CCN(CCCc3[nH]nc(C)c3C)CC2)n1	13.39
Cl.Cl.O=C([C@@H]1CSCN1)N1CC2(CCNCC2)c2cc(Cl)ccc21	111
CN(C)CCO[C@@H]1CC[C@H]2[C@H]1OCCN2C(=O)c1ccccc1F	79.95
COC(CNC(=O)c1ccc(NC(C)=O)cc1)c1cccc(Cl)c1 (stereo not given)	-77.03
Cc1noc(C)c1CCCNC(=O)C1CCN(C(=O)C2CCC2)CC1	9.148

SMILES	Percent Effect [%]
COc1ccc(OC)c(C2CCN(C(=O)[C@H]3CC[C@@H](O)CC3)C2)c1 (stereo not given in full)	4.796
COc1ncccc1CNC(=O)c1cccnc1O	-6.886
Cc1cnn(C2CCCN(C(=O)c3cc[nH]n3)C2)c1 (stereo not given)	-3.499
Cc1c(S(=O)(=O)N2CCCC2c2nnc(-c3ccsc3)o2)cnn1C (stereo not given)	130.9
Cc1nc(CN2C(=O)C[C@H]3[C@H]2CCN3CC2CCOC2)cs1.O=C(O)C(F)(F)F (stereo not given in full)	100.2
O=c1[nH]c(CCN2CCCC(Cn3cncn3)C2)nc2ccccc12 (stereo not given)	2.487
Cc1nn(C)cc1CN1CCCCCC1c1ccccc1Cl (stereo not given)	134.4
O=C(c1ccno1)N1CCOC[C@H](Oc2ccc(C(F)(F)F)cc2)C1	-17.29
Cc1ccc(OCC(=O)NS(=O)(=O)c2c(C)noc2C)cc1C	20.27
O=C(Cc1noc2ccccc12)N1CCCC1c1noc(C2CC2)n1 (stereo not given)	8.423
CSc1nccc(N2CCN(C)C3(CCC(=O)N(CC4CC4)CC3)C2)n1 (stereo not given)	-14.1
Cc1ccc(CN2CCC3(CC2)CCN(C(=O)c2cccnc2)C3)o1.O=C(O)C(F)(F)F	93.46
COCCN1C(=O)CC[C@@H]2[C@H]1CCN2C(=O)N(C)C	4.27
CC(CNC(=O)c1cccc(-n2cccn2)n1)Cn1ccnc1 (stereo not given)	-7.743
CN(C)C(=O)N1C[C@H](Oc2ccccn2)[C@H]2OCCC[C@H]21.O=C(O)C(F)(F)F	-8.316
Cc1nc(C2CCCN(C(=O)c3ccncc3)C2)c2sccn12 (stereo not given)	112
CCC[C@H]1CN(S(=O)(=O)c2cc(C)ccc2C)C[C@@H]1N	-30.29
c1cnc(N2C[C@H](OCC3CCOCC3)[C@H]3COC[C@H]32)nc1	-13.81
CNC(=O)[C@@H]1C[C@@H](NC(=O)Cc2cccs2)CN1C1CCOCC1	0.5082
Cc1ccc(C)c(CS(=O)(=O)CC(=O)NC(C)c2ccc(F)cc2F)c1 (stereo not given)	34.69
O=C(NC1CC1)C1CCc2nnc(-c3cccc(C(F)(F)F)c3)n21 (stereo not given)	107.7
CCn1cc2c(n1)C(COCC1CC1)CN(C(=O)c1cnoc1C)C2 (stereo not given)	-6.391
CCNC(=O)N(C)CCCc1n[nH]c(N)c1C#N	-6.653
COc1cccc(OC2CN(C(=O)Cn3nc4ccccc4n3)C2)c1	-0.01054
Cc1nc(CN2CCC3(CCN(Cc4cnn(C)c4)CC3)C2=O)cs1.O=C(O)C(F)(F)F.O=C(O)C(F)(F)F	102.9
